# PubChem BioAssay AID1159580 (chemical genetic matrix, 2015)
# About 2,000 (36%) of roughly 5,500 compounds were called active. Not shown: some 18% with an inconclusive outcome. This is one part of the list. Unmarked numbers belong to inactive results. Cut-off read from the data, not from the text of the source: active = normalized growth mostly below about 0.91 (no sharp cut-off); inconclusive = no clear call, values can overlap the other calls; inactive = mostly above about 0.92.
# Assay: chemical genetic growth profiling, strain panel (AID 1159580);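 note: tested at 20 µM; growth read once vehicle control cultures reached saturation at 30 °C; 1 = growth at the plate median or of vehicle wells; lower values mean less growth of the strain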
# Conditions: S. cerevisiae deletion strains, growth OD
smiles,measurement,setting,value
CN1CCC(=C2c3ccccc3CCc3sccc32)CC1,normalized growth,"locus YAL021C, strain ccr4, active compounds read low",0.91
same,normalized growth,"locus YAL026C, strain drs2, active compounds read low",0.956
same,normalized growth,"locus YAL030W, strain snc1, active compounds read low",0.987
same,normalized growth,"locus YBL061C, strain skt5, active compounds read low",0.967
same,normalized growth,"locus YBR009C, strain hhf1, active compounds read low",0.986
same,normalized growth,"locus YBR023C, strain chs3, active compounds read low",0.969
same,normalized growth,"locus YBR171W, strain sec66, active compounds read low",0.961
same,normalized growth,"locus YBR231C, strain swc5, active compounds read low",0.965
same,normalized growth,"locus YBR279W, strain paf1, active compounds read low",0.959
same,normalized growth,"locus YCL011C, strain gbp2, active compounds read low",0.958
same,normalized growth,"locus YCL016C, strain dcc1, active compounds read low",0.948
same,normalized growth,"locus YCL069W, strain vba3, active compounds read low",0.977
same,normalized growth,"locus YCR088W, strain abp1, active compounds read low",0.979
same,normalized growth,"locus YDL005C, strain med2, active compounds read low",0.968
same,normalized growth,"locus YDL040C, strain nat1, active compounds read low",0.98
same,normalized growth,"locus YDR001C, strain nth1, active compounds read low",0.96
same,normalized growth,"locus YDR069C, strain doa4, active compounds read low",0.905
same,normalized growth,"locus YDR137W, strain rgp1, active compounds read low",1.08
same,normalized growth,"locus YDR159W, strain sac3, active compounds read low",0.952
same,normalized growth,"locus YDR195W, strain ref2",0.954
same,normalized growth,"locus YDR297W, strain sur2, active compounds read low",0.976
same,normalized growth,"locus YDR334W, strain swr1, active compounds read low",0.972
same,normalized growth,"locus YDR335W, strain msn5, active compounds read low",0.949
same,normalized growth,"locus YDR392W, strain spt3, active compounds read low",0.93
same,normalized growth,"locus YEL003W, strain gim4, active compounds read low",0.982
same,normalized growth,"locus YEL037C, strain rad23, active compounds read low",0.975
same,normalized growth,"locus YEL061C, strain CIN8 (second series), active compounds read low",0.967
same,normalized growth,"locus YER015W, strain faa2, active compounds read low",0.967
same,normalized growth,"locus YER016W, strain bim1, active compounds read low",0.995
same,normalized growth,"locus YER111C, strain swi4, active compounds read low",0.954
same,normalized growth,"locus YER155C, strain BEM2 (second series), active compounds read low",0.933
same,normalized growth,"locus YFR010W, strain ubp6, active compounds read low",0.961
same,normalized growth,"locus YGL167C, strain pmr1, active compounds read low",0.969
same,normalized growth,"locus YGL173C, strain kem1, active compounds read low",0.972
same,normalized growth,"locus YGL227W, strain vid30, active compounds read low",0.941
same,normalized growth,"locus YGL240W, strain doc1, active compounds read low",0.998
same,normalized growth,"locus YGL253W, strain hxk2, active compounds read low",0.977
same,normalized growth,"locus YHR013C, strain ard1, active compounds read low",0.842 (active)
same,normalized growth,"locus YHR027C, strain rpn1, active compounds read low",0.954
same,normalized growth,"locus YHR030C, strain SLT2, active compounds read low",0.943
same,normalized growth,"locus YHR079C, strain IRE1, active compounds read low",0.97
same,normalized growth,"locus YHR142W, strain chs7, active compounds read low",0.951
same,normalized growth,"locus YJL092W, strain hpr5, active compounds read low",0.975
same,normalized growth,"locus YJL095W, strain BCK1 (second series), active compounds read low",0.973
same,normalized growth,"locus YJL095W, strain BCK1, active compounds read low",1.02
same,normalized growth,"locus YJL115W, strain asf1, active compounds read low",0.922
same,normalized growth,"locus YJL129C, strain trk1, active compounds read low",0.967
same,normalized growth,"locus YJL154C, strain vps35, active compounds read low",0.968
same,normalized growth,"locus YJL164C, strain tpk1, active compounds read low",0.968
same,normalized growth,"locus YJL166W, strain qcr8, active compounds read low",0.98
same,normalized growth,"locus YJR066W, strain TOR1, active compounds read low",0.941
same,normalized growth,"locus YKL160W, strain elf1, active compounds read low",0.935
same,normalized growth,"locus YKR026C, strain gcn3, active compounds read low",0.966
same,normalized growth,"locus YKR091W, strain srl3, active compounds read low",0.964
same,normalized growth,"locus YLL001W, strain dnm1, active compounds read low",0.987
same,normalized growth,"locus YLL026W, active compounds read low",0.982
same,normalized growth,"locus YLL041C, strain sdh2, active compounds read low",0.961
same,normalized growth,"locus YLR027C, strain aat2, active compounds read low",0.95
same,normalized growth,"locus YLR113W, strain HOG1, active compounds read low",1.01
same,normalized growth,"locus YLR221C, strain rsa3, active compounds read low",0.997
same,normalized growth,"locus YLR258W, strain gsy2, active compounds read low",0.966
same,normalized growth,"locus YLR262C, strain YPT6 (second series), active compounds read low",1.01
same,normalized growth,"locus YLR320W, strain mms22, active compounds read low",0.98
same,normalized growth,"locus YLR342W, strain FKS1, active compounds read low",0.973
same,normalized growth,"locus YLR357W, strain rsc2, active compounds read low",0.946
same,normalized growth,"locus YLR370C, strain arc18, active compounds read low",0.96
same,normalized growth,"locus YLR384C, strain iki3, active compounds read low",0.967
same,normalized growth,"locus YML120C, strain ndi1, active compounds read low",0.97
same,normalized growth,"locus YMR058W, strain fet3, active compounds read low",0.955
same,normalized growth,"locus YMR125W, strain sto1, active compounds read low",0.933
same,normalized growth,"locus YMR129W, active compounds read low",0.979
same,normalized growth,"locus YMR205C, strain PFK2, active compounds read low",0.958
same,normalized growth,"locus YMR231W, strain pep5, active compounds read low",0.979
same,normalized growth,"locus YNL071W, strain lat1, active compounds read low",0.958
same,normalized growth,"locus YNL183C, strain NPR1, active compounds read low",0.97
same,normalized growth,"locus YNL209W, strain ssb2, active compounds read low",0.962
same,normalized growth,"locus YNL248C, strain rpa49, active compounds read low",0.955
same,normalized growth,"locus YNL322C, strain KRE1 (second series), active compounds read low",0.936
same,normalized growth,"locus YNR049C, strain mso1, active compounds read low",0.97
same,normalized growth,"locus YOR001W, strain rrp6, active compounds read low",0.948
same,normalized growth,"locus YOR070C, strain gyp1, active compounds read low",0.98
same,normalized growth,"locus YOR080W, strain dia2, active compounds read low",0.975
same,normalized growth,"locus YOR083W, strain WHI5, active compounds read low",0.913
same,normalized growth,"locus YOR106W, strain vam3, active compounds read low",0.889
same,normalized growth,"locus YOR231W, strain MKK1, active compounds read low",0.969
same,normalized growth,"locus YOR265W, strain rbl2, active compounds read low",0.969
same,normalized growth,"locus YOR270C, strain vph1, active compounds read low",0.872
same,normalized growth,"locus YOR290C, strain snf2, active compounds read low",0.916
same,normalized growth,"locus YPL051W, strain arl3, active compounds read low",0.956
same,normalized growth,"locus YPL078C, strain atp4, active compounds read low",0.957
same,normalized growth,"locus YPL106C, strain sse1, active compounds read low",0.942
same,normalized growth,"locus YPL240C, strain hsp82, active compounds read low",0.967
same,normalized growth,"locus YPL256C, strain CLN2, active compounds read low",0.963
